Rows were chosen to be rich in hits. Some 11% of all compounds tested hit in one or more screens of this group.
L3MBTL1 block: blocks human L3MBTL1. AlphaScreen L3MBTL1–H3K9me1 peptide binding. Potency, µM (series often up to 57.1 µM), usual class: inhibitors. 0.66% of 230,000 active. AID 485360; note: nearly all actives have a fitted effect of over 60% in size
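AlphaScreen proximity signal between nickel-chelate acceptor and streptavidin donor beads (final 10 ug/mL) reports binding of 50 nM L3MBTL1 to 75 nM biotin-H3 K9me1 peptide; complex incubated with compounds 30 min at room temperature; cefsulodin titration as control.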
HP1b binding inh: blocks HP1-beta chromodomain binding to methylated histone tails | Potency, µM (highest dose often 114 µM), hits mostly inhibitors | P83916 | 0.56% of 390,000 active | AlphaScreen HP1-beta / biotin-H3K9me3 peptide binding; note: nearly all actives have a fitted effect of over 70% in size
Target sequence (P83916 whole entry, looked up): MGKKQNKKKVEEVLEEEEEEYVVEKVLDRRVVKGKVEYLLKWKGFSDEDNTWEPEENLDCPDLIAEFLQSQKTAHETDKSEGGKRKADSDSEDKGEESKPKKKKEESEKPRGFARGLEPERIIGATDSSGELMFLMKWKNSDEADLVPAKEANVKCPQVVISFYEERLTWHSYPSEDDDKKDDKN
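HP1-beta protein (50 nM final) preincubated 30 min at room temperature with biotinylated H3(1-18)K9me3 peptide (50 nM) in PBS pH 7.4, 0.01% Tween-20, then compound added for 30 min. AlphaScreen streptavidin donor/nickel chelate acceptor beads (10 ug/mL final), 30 min dark, luminescence read.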
G9a inh: G9a (human) methyltransferase inhibition. Q96KQ7. G9a H3K9 monomethylation, AlphaScreen, 2 h. Potency, µM (series often up to 102 µM), most hits filed as inhibitors. 8.8% of 350,000 active; note: nearly all actives have a fitted effect of over 75% in size
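AlphaScreen read-out: biotin-H3K9 peptide (500 nM) methylation by 20 nM enzyme with 20 uM SAM, 2 h at room temperature after 15 min compound preincubation; anti-monomethyl H3K9 antibody plus donor/acceptor beads, 10 min dark.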
PI5P4Ka inh: PI5P4K alpha (human) kinase inhibition; P48426; PI5P4Kalpha enzyme, ADP-Glo luminescence, 60 min; hits give low values; max response, %; 1.2% of 330,000 active; active = max response of -50% or lower; inconclusive = between -30% and -50%; inactive = -30% or higher; note: value at the top dose of about 77 µM
Target sequence (P48426 whole entry, looked up): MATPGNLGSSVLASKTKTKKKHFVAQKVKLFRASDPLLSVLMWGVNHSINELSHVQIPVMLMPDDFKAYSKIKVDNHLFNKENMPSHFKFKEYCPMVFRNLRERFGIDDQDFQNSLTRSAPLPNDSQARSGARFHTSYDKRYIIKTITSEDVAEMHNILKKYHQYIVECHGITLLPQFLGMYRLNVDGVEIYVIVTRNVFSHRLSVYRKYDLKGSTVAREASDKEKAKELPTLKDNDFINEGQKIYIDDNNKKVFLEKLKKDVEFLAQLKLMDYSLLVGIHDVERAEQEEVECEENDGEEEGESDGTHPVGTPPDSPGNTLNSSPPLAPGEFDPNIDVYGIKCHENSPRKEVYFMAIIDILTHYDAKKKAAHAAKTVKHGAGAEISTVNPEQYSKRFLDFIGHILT
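Luminescence from ADP-Glo served as readout of PI5P4Kalpha activity in a qHTS format. Reaction: enzyme, substrate, compound, ATP at 5 microM final, 60 min at RT.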
JMJD2A Tudor: blocks the human JMJD2A Tudor domain | O75164 | AlphaScreen JMJD2A-Tudor / H3K4me3 peptide binding | Potency, µM (highest dose often 114 µM), actives largely listed as inhibitors | 4.4% of 390,000 active; note: nearly all actives have a fitted effect of over 50% in size
BAZ2B block: inhibitors of human BAZ2B bromodomain | 4.4% of 360,000 active | Potency, µM (series often up to 114 µM), usual class: inhibitors | AID 504333 | AlphaScreen BAZ2B-H3K14Ac peptide displacement; note: nearly all actives have a fitted effect of over 60% in size
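Protein-peptide AlphaScreen: BAZ2B 50 nM, b-H3K14Ac 50 nM, 1x PBS pH 7.4 + 0.01% Tween-20. Preincubation 30 min RT; cpd 30 min RT (top 110 uM); beads 20 min RT, light-protected.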
Hits are given with their value; i = inactive; ? = inconclusive; nt = not tested or not shown; [ ] = dose if it differs, or a comment. Unless noted, calls come from the whole dose curve; as a rule, active = well fitted inhibition curve with a large enough effect; inconclusive = small, poorly fitted or top-dose-only effect; inactive = no such curve, though single readings can be large or run the other way.

SMILES | L3MBTL1 block | HP1b binding inh | G9a inh | PI5P4Ka inh | JMJD2A Tudor | BAZ2B block
CCOc1ccc(CNC(=O)CCC(=O)N2CC3CCCN3c3ccccc32)cc1 (stereo unspecified) | nt | ? | i | nt | ? | 50µM
CSc1ncc(CN2CCCC(C(=O)Nc3ccc(-c4ccco4)cc3)C2)cn1 (stereo unspecified) | nt | i | 10µM | i | ? | ?
CC(C)c1ccc(OCc2cc(=O)n3c4c(sc3n2)CCCC4)cc1 | nt | i | i | nt | i | i
O=[N+]([O-])c1cccc(C2Nc3cccc4cccc(c34)N2)c1 | i | ? | 15.8µM | i | 50.1µM | 35.5µM
Cc1ccc(C)c(N2CCN(S(=O)(=O)c3ccc(C(=O)N(C)C)s3)CC2)c1 | nt | i | i[12.7 µM] | nt | i | i
CCN(CC)c1ccc(NC(=O)C2=CCN(S(=O)(=O)c3ccc(F)cc3)CC2)c(C)c1 | i | i | 11µM | i | ? | ?
COc1cc(/C=N/n2c(C)nc3ccccc3c2=O)cc(OC)c1O | nt | i | 13µM | i | i | i
Cc1ccc(NC(=O)Cn2c(=O)n(Cc3ccco3)c(=O)c3sc4ccccc4c32)cc1C | nt | i | i | nt | i | i
CCSC1=NC(=O)/C(=C2/C=Cc3ccccc3N2CC)S1 | nt | ? | ? | i | 28µM | 7.1µM
Cc1nn(C)c2c1c(C(F)(F)F)cc(=O)n2CC(=O)NC(C)(C)C | nt | i | i | nt | i | i
CN(Cc1ccccc1)c1ccc(N2C(=O)CCC2=O)cc1[N+](=O)[O-] | nt | i | i | i | ? | ?
COc1ccc(N2CCN(C(=O)c3ccc(CS(=O)(=O)c4ccc(OC)cc4)o3)CC2)cc1 | nt | i | 39.8µM | i | i | ?
COc1ccc(N(C)C(=O)NCc2noc3ccc(C)cc23)c(OC)c1 | nt | i | i | nt | i | i
Cc1cc(C)nc(SCc2ccc(C(=O)N/N=C/c3ccco3)cc2)n1 | nt | i | 40µM | i | i | ?
CCCCC(=O)NC(=S)Nc1cccc(NC(=O)c2ccccc2)c1 | i | i | 50µM | i | i | i
COc1ccc(N2CCN(c3nc4ccc(C)cn4c(=O)c3C=O)CC2)cc1 | i[2.29 µM] | i | 44.7µM | i | ? | ?
O=C(COc1ccccc1)Nc1nnc(-c2ccccc2Cl)o1 | nt | i | nt | i | 22µM | nt
COc1cccc(OC)c1OCCOCCN1CCN(C)CC1 | nt | i | i[2.33 µM] | i | i | i
COc1ccc(C2CC(=O)c3cc(-c4nc(-c5ccc(C)cc5)cs4)c(=O)[nH]c3C2)cc1 (stereo unspecified) | nt | i | 1.78µM | nt | i | ?
CCOC(=O)/C=C1\CN(Cc2cc(OC)c(OC)c(OC)c2)S(=O)(=O)c2ccc(C(F)(F)F)cc21 | i | i | 35µM | ? | i | ?
CCOc1ccc(CN(C)CC(=O)Nc2cccc(S(=O)(=O)N(C)c3ccccc3)c2)cc1 | i | ? | 5.01µM | i | 22.4µM | nt
NNC(=O)CN1CCN(c2ncc(C(F)(F)F)cc2Cl)CC1 | i | i | i | i | i | i
CCn1nnc2cc(C(=O)Nc3ccc(OC)cc3)ccc21 | nt | i | i | nt | i | i
COc1cccc(/C=N/NC(=O)COc2cccc3cccnc23)c1O | i | i | i | i | i | i
Oc1cccc(Nc2cc(-c3ccccc3)ncn2)c1 | nt | i | ? | nt | i | 50µM
SMILES | L3MBTL1 block | HP1b binding inh | G9a inh | PI5P4Ka inh | JMJD2A Tudor | BAZ2B block
O=C(NCc1ccc2c(c1)OCO2)c1nc(S(=O)(=O)Cc2ccccc2F)ncc1Cl | nt | i | 18µM | i | i | i
Cc1cc(C)c(C)c(OCCCCN2CCCCC2)c1 | i | i | nt | i | i | i
Nc1nnnn1/N=C/c1ccccc1C(F)(F)F | i | i | i[2.33 µM] | -56 | i[11.4 µM] | i
COc1cccc2cc(-c3nc(-c4ccccc4)c(C)s3)c(=O)oc12 | nt | i | nt | nt | i | nt
Cc1cc(-c2ccc(S(=O)(=O)N3CCN(c4ccc(Cl)cc4)CC3)s2)on1 | nt | i | i | nt | i | i
O=C(NNC1=NCCC1)c1cccc(Br)c1 | i | i | i[2.33 µM] | i | i | i
CCOc1ccc(CNC(=O)CSc2nnc(C)c3c(C)n(-c4ccc(Cl)cc4)nc23)cc1 | nt | i | ? | nt | i | i
C=CCN(CC=C)CCOc1cc(C)ccc1[N+](=O)[O-] | i | 28µM | 10µM | i | ? | 22µM
CCCN1C(=O)/C(=C\c2ccncc2)SC1=Nc1ccccc1 | i | i | ? | i | ? | ?
Cc1c(Cl)cccc1-n1c(CCC(=O)O)ccc1-c1cccs1 | nt | i | ? | nt | i | i
CO/N=C/NC(=O)c1ccc([N+](=O)[O-])c(CS(=O)(=O)c2ccc(Cl)cc2)c1 | i | i | i | -50 | ? | i
CCOC(=O)c1sc(NC(=O)c2sccc2C)cc1C | nt | i | i | i | i | i
COc1ccc(-n2c(Cc3cccn3C)nnc2SCC(=O)N2CCOCC2)cc1 | i | i | 71µM | i | i | i
Cc1c(C#N)c(NC(=O)CCl)n(Cc2cccs2)c1C | i | i | 50µM | i | i | i
CCCCNS(=O)(=O)c1ccc2nc(SCC(=O)c3ccc(C#N)cc3)[nH]c2c1 | i | i | 31.6µM | i | i | i
Cc1nc2c(C(=O)NCc3ccccc3)c[nH]n2c(=O)c1Cc1ccccc1Cl | nt | ? | i | nt | i | i
O=C(c1cc(C(F)(F)F)cc(C(F)(F)F)c1)N1CCC2(CC1)CN(c1ncccn1)C2 | nt | nt | i[12.7 µM] | nt | nt | nt
CC(C)(C)c1ccc(OCC(=O)Nc2ccc(S(=O)(=O)Nc3ncccn3)cc2)cc1 | nt | i | i | nt | i | i
N#CC1=C(N)Oc2n[nH]c(-c3ccccc3)c2C1c1ccsc1 (stereo unspecified) | i | i | ? | -65 | i | i
Cc1ccc(-c2cc(-c3ccc(Cl)cc3)c(C#N)c(N)n2)o1 | i | i | 5.6µM | -93 | 79µM | 56µM
CCOC(=O)C1CCCN(CC(O)COCc2ccc3c(c2)OCO3)C1 (stereo unspecified) | i | ? | 11.2µM | i | 1µM | 56.2µM
Nc1nc(-c2ccccc2)c(CCCOc2ccc(NC(=O)CBr)cc2)c(=O)[nH]1 | nt | i | nt | -59.5 | i | nt
COC(=O)c1c(NC(=O)Cc2ccccc2)sc2c1C(C(=O)OC)CC2 (stereo unspecified) | i | i | 39.8µM | i | i | ?
CCc1cnc2c(c1SCC(=O)Nc1ccc(OC)c(OC)c1)c(=O)n(C)c(=O)n2C | nt | i | i | nt | i | i
Cn1c(-n2cccc2)c(-c2c(-c3ccc(F)cc3)[nH]c3c2c(=O)[nH]c(=O)n3C)c(=O)[nH]c1=O | nt | i | i | nt | i | i
CCN(CC)S(=O)(=O)c1ccc(N2CCOCC2)c(NC(=O)C(=O)c2c(-c3ccccc3)cc3ccccn23)c1 | nt | i | 35.5µM | i | i | i
O=C(Nc1ccccc1)c1ccc(CSc2ncccn2)cc1 | i | i | i[0.501 µM] | i | i | 45µM
COc1ccc(-c2nc3cnc(OC)nc3n(C)c2=O)cc1 | nt | nt | i[0.501 µM] | nt | nt | nt
O=C(/C=C/c1ccccc1[N+](=O)[O-])Nc1ccccc1 | i | i | ? | i | i | i
